Data taken from PubChem BioAssay AID1259240 (Keith Lab, Institute of Cancer Science, University of …, 2017).
Active and inactive are the calls of the source. Cut-off read from the data, not from the text of the source: active = fold change mostly below about -2 (no sharp cut-off); inactive = mostly above about -1.8.

Assay: TERT promoter activity modulators, primary screen, cell-based, luciferase reporter, human (AID 1259240)
Conditions: A2780 TERT promoter luciferase reporter, 16 h; at 20 µM, fold versus average of vehicle-only wells

Structure (SMILES)	fold change
Cc1c(/C=C2/SC(=S)N(CC(=O)O)C2=O)c2ccccc2n1C	1.33 (inactive)
CC1(C)CC(=O)c2sc(NC(=O)Cc3ccc(Br)cc3)nc2C1	-3.4 (active)
COC(=O)CSCc1nc2ccccc2[nH]c1=O	-1.41 (inactive)
CN(C(=O)c1ccc2c(=O)n3c(nc2c1)CCCCC3)c1ccc(F)cc1	-1.12 (inactive)
c1ccc(-c2nnc3ccc(N4CCC5(CC4)OCCO5)nn23)cc1	1.02 (inactive)
COc1ccc(OC(C)c2nc(-c3ccc(OC)cc3)no2)cc1 (stereo unspecified)	1.61 (inactive)
CCCCNS(=O)(=O)c1ccc(C)c(-c2nnc3c4ccccc4c(C)nn23)c1	-1.28 (inactive)
CC(C)(C)c1ccc(OCc2nc(-c3ccncc3)no2)c(Br)c1	-1.23 (inactive)
Cn1c2ccccc2c2c(C(=O)Nc3ccccc3F)cn(C3CCCC3)c(=O)c21	-1.15 (inactive)
COc1ccc2cc3c(N)nn(C(=O)Cn4nc([N+](=O)[O-])c(Br)c4C)c3nc2c1	-1.45 (inactive)
O=C(COc1ccc(Cl)cc1)Nc1ccc2nc3n(c(=O)c2c1)CCCCC3	-1.27 (inactive)
Cn1c(=O)c2c(SCC(=O)N3CCOCC3)nc(-c3ccco3)nc2n(C)c1=O	1.36 (inactive)
Cc1nnc2ccc(N3CCC(C(N)=O)(N4CCCCC4)CC3)nn12	-1.03 (inactive)
CC1CCN(c2nnc(NC(=O)Nc3ccc(F)cc3)s2)CC1	-1.1 (inactive)
CCN1CCN(S(=O)(=O)c2ccc3[nH]c(=O)oc3c2)CC1	1.02 (inactive)
CCN1CCN(C(=O)C2CCN(S(=O)(=O)c3ccc4c(c3)oc(=O)n4C)CC2)CC1	-1.05 (inactive)
